Experimental findings from PubChem BioAssay (NCI) are described below.

Molecules are shown by their SMILES. The panel holds about 83,000 compounds, 20% with a hit somewhere; the sample as a whole holds those more often.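 Interpretation: 100, growth as untreated; towards 0, rising growth inhibition; 0, no net growth; 0 to -100, cell death. Compounds scoring below 10 were considered active.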 Unmarked numbers belong to inactive results. Activity calls are given as the source filed them.

Holding throughout (assay): NCI-60 one-dose screen, 48 h (100 = growth as untreated, 0 = no growth, -100 = all killed)
One assay concerns SK-MEL-2 melanoma. As to conditions: 10 µM unless noted.
The test system of the next assay is EKVX NSCLC. The settings on record: 10 µM unless noted.
The test system of a further assay is SN12C renal. As to conditions: 10 µM unless noted.
The test system of a further assay is UO-31 renal. As to conditions: 10 µM unless noted.
In a further assay the test system is ACHN renal. As to conditions: 10 µM unless noted.
Another assay has as its system CAKI-1 renal. The settings on record: 10 µM.
The test system of a further assay is A498 renal. The settings on record: 10 µM unless noted.
The subject of a further assay is CCRF-CEM leukemia. As to conditions: 10 µM unless noted.
The test system of the next assay is OVCAR-8 ovarian. As to conditions: 10 µM unless noted.
A further assay deals with OVCAR-5 ovarian. As to conditions: 10 µM unless noted.
Another assay deals with OVCAR-4 ovarian. The settings on record: 10 µM unless noted.
The subject of a further assay is SK-OV-3 ovarian. As to conditions: 10 µM unless noted.
Another assay has as its system IGROV1 ovarian. The settings on record: 10 µM unless noted.
A further assay has as its system OVCAR-3 ovarian. As to conditions: 10 µM unless noted.
The next assay deals with HS 578T breast. As to conditions: 10 µM unless noted.
The test system of another assay is NCI/ADR-RES ovarian. As to conditions: 10 µM unless noted.
For the next assay, the system named is RPMI-8226 leukemia. The settings on record: 10 µM unless noted.
The test system of a further assay is MOLT-4 leukemia. As to conditions: 10 µM unless noted.
The subject of the next assay is SR leukemia. As to conditions: 10 µM unless noted.

On to `CC[C@H]1[C@@H]2C=C[C@@H]3[C@H]4C/C=C\C(=O)NCCC[C@@H]5NC(=O)/C(=C(O)/C=C/[C@@H]4C[C@@H]3[C@H]2C[C@H]1C)C5=O`, for which the growth was 46% in the assay on SK-MEL-2 melanoma; 15.3% in the assay on EKVX NSCLC; -66.1% (active) in the assay on SN12C renal; -78.2% (active) in the assay with UO-31 renal; -84.1% (active) with ACHN renal; -41.3% (active) with CAKI-1 renal. For the same compound, the growth is -18.4% (active) with A498 renal; -17% (active) in the assay on CCRF-CEM leukemia; -54.8% (active) with OVCAR-8 ovarian; 41.6% in the assay with OVCAR-5 ovarian; -31.5% (active) in the assay on OVCAR-4 ovarian; 1.98% (active) in the assay with SK-OV-3 ovarian. The growth is -66.5% (active) in the assay with IGROV1 ovarian, -94.7% (active) with OVCAR-3 ovarian, -2.24% (active) in the assay on HS 578T breast and -57.2% (active) in the assay with NCI/ADR-RES ovarian.

As to `CC(=O)c1cc2c(c(O)c1C)C(=O)C(=O)c1c(O)cccc1-2`, the growth in the assay with SK-MEL-2 melanoma is -72.7% (active); in the assay with EKVX NSCLC it was -42.3% (active); with SN12C renal, -41.4% (active); in the assay with UO-31 renal it was -97.3% (active); in the assay on ACHN renal it was -90.3% (active); with CAKI-1 renal, -79.6% (active). Further, the growth in the assay on A498 renal is -80.6% (active); with CCRF-CEM leukemia, 0.77% (active); in the assay with RPMI-8226 leukemia it was -32.4% (active); in the assay with OVCAR-8 ovarian, -60.6% (active); with OVCAR-5 ovarian, -80.6% (active); in the assay with OVCAR-4 ovarian it was -97.6% (active). The growth was -94.3% (active) in the assay on SK-OV-3 ovarian, -37.3% (active) with IGROV1 ovarian, -45.6% (active) with OVCAR-3 ovarian and -12.3% (active) in the assay on HS 578T breast.

For `O=C(NCCNc1nccc(-c2c(-c3cccc(O)c3)nc3sccn23)n1)c1cccc(C(F)(F)F)c1`, the growth is 62.1% in the assay with SK-MEL-2 melanoma; 91.6% in the assay with EKVX NSCLC; 83.2% in the assay with SN12C renal; 73.4% in the assay on UO-31 renal; 66.1% in the assay on ACHN renal; 75.6% in the assay on CAKI-1 renal. Moreover, the growth in the assay on A498 renal was 84.5%; with CCRF-CEM leukemia, 37.5%; in the assay with MOLT-4 leukemia it was 61.5%; in the assay on SR leukemia, 97%; with RPMI-8226 leukemia, 44.2%; in the assay with OVCAR-5 ovarian, 113%. The growth is 117% in the assay on OVCAR-4 ovarian; 84.2% with SK-OV-3 ovarian; 62.1% in the assay with IGROV1 ovarian; 89.8% with OVCAR-3 ovarian; 98.3% with NCI/ADR-RES ovarian.

Regarding `O=C(Nc1ccc(-n2ccc3c(NC(=O)c4ccccc4)ncnc32)cc1)c1cccc(C(F)(F)F)c1`, the growth with SK-MEL-2 melanoma is 85.8%; in the assay on EKVX NSCLC, 63.5%; in the assay with SN12C renal, 60.7%; in the assay on UO-31 renal it was 45.9%; in the assay with ACHN renal it was 34%; with CAKI-1 renal it was 27.9%. Besides, the growth in the assay on A498 renal was 87.5%; in the assay with CCRF-CEM leukemia it was 28.2%; in the assay on MOLT-4 leukemia it was 19.7%; in the assay on SR leukemia, 2.8% (active); with RPMI-8226 leukemia, 20.1%; in the assay on OVCAR-8 ovarian, 40.9%. Moreover, the growth in the assay with OVCAR-5 ovarian is 62.3%; in the assay with OVCAR-4 ovarian it was 97.1%; in the assay on SK-OV-3 ovarian, 61.2%; in the assay with IGROV1 ovarian, 43.1%; in the assay on OVCAR-3 ovarian, 54.4%; in the assay on NCI/ADR-RES ovarian it was 50.7%.

Turning to `O=C(NCCNc1nccc(-c2c(-c3cccc(O)c3)nc3sccn23)n1)c1ccccc1O`, the growth in the assay on SK-MEL-2 melanoma is 13.9%; in the assay with EKVX NSCLC, 66.8%; with SN12C renal, 48%; in the assay with UO-31 renal, 34.6%; with ACHN renal, 46.1%; in the assay with CAKI-1 renal, 24.3%. The growth in the assay on A498 renal is 104%; in the assay with CCRF-CEM leukemia, 18.9%; with MOLT-4 leukemia, 46.2%; in the assay with SR leukemia it was 63.2%; in the assay on RPMI-8226 leukemia, 11.6%; with OVCAR-8 ovarian it was 41.3%. Moreover, the growth is 88.7% in the assay on OVCAR-5 ovarian; 96.2% in the assay on OVCAR-4 ovarian; 60.5% in the assay with SK-OV-3 ovarian; 31.6% with IGROV1 ovarian; 60.2% with OVCAR-3 ovarian; 73.6% in the assay with NCI/ADR-RES ovarian.

With `O=C(Nc1ccc(-n2ccc3c(NC(=O)c4ccccc4)nccc32)cc1)Nc1cccc(C(F)(F)F)c1`, the growth in the assay with SK-MEL-2 melanoma is 71.9%; with EKVX NSCLC, 65.5%; in the assay on SN12C renal, 79.2%; in the assay with UO-31 renal it was 78%; in the assay with ACHN renal, 62.2%; with CAKI-1 renal it was 68.6%. Moreover, the growth is 80.7% in the assay on A498 renal; 13.8% with CCRF-CEM leukemia; 35.9% with MOLT-4 leukemia; 18.8% in the assay on SR leukemia; 19.4% in the assay on RPMI-8226 leukemia; 48.5% in the assay with OVCAR-8 ovarian. The growth with OVCAR-5 ovarian was 81.8%; in the assay on OVCAR-4 ovarian, 26%; in the assay with SK-OV-3 ovarian it was 92.2%; in the assay on IGROV1 ovarian it was 54.1%; with NCI/ADR-RES ovarian, 65.7%.

`O=C(CSc1nnc(-c2cc3c([nH]c4ccccc43)c(-c3cccc(O)c3)n2)n1-c1ccccc1)c1ccccc1`: the growth with SK-MEL-2 melanoma is 65.7%; in the assay on EKVX NSCLC it was 69.3%; in the assay with SN12C renal, 67.7%; in the assay with UO-31 renal, 63.4%; in the assay on ACHN renal, 40.3%; in the assay with CAKI-1 renal, 45.5%. Also, the growth with A498 renal was 67%; with CCRF-CEM leukemia it was 30.9%; in the assay on MOLT-4 leukemia, 41.7%; with SR leukemia, 18.6%; in the assay on OVCAR-8 ovarian, 57.3%; in the assay on OVCAR-5 ovarian, 104%. In addition, the growth with OVCAR-4 ovarian is 50.1%; with SK-OV-3 ovarian it was 92.8%; in the assay with IGROV1 ovarian, 61.2%; with OVCAR-3 ovarian, 40.6%; in the assay with HS 578T breast, 73.3%; in the assay on NCI/ADR-RES ovarian, 64%.

On to `COc1ccc(OCC(O)CN2CCN(c3ccc(Cl)cc3)CC2)cc1` (stereo not drawn), for which the growth with SK-MEL-2 melanoma is 135%; in the assay on EKVX NSCLC, 97.4%; in the assay on SN12C renal it was 105%; in the assay with UO-31 renal, 76%; in the assay on ACHN renal it was 101%; with CAKI-1 renal, 79.9%. Moreover, the growth in the assay with A498 renal was 82.8%; in the assay on CCRF-CEM leukemia, 113%; in the assay on MOLT-4 leukemia, 107%; in the assay on SR leukemia, 112%; in the assay on RPMI-8226 leukemia it was 98.9%; with OVCAR-8 ovarian it was 61.6%. The growth was 79.8% with OVCAR-4 ovarian, 90.7% in the assay with SK-OV-3 ovarian, 105% with OVCAR-3 ovarian and 123% with HS 578T breast.

For the compound `C=CCn1c(SCC(=O)Nc2ccc(C(=O)/C=C/c3cc(OC)c(OC)c(OC)c3)cc2)nnc1-c1ccc(OC)cc1`, the growth is 15.1% with SK-MEL-2 melanoma; 14.1% with EKVX NSCLC; 13.8% in the assay with SN12C renal; -79.6% (active) with UO-31 renal; -56.1% (active) in the assay on ACHN renal; 16.5% in the assay on CAKI-1 renal. Moreover, the growth in the assay on A498 renal was -3.03% (active); in the assay on CCRF-CEM leukemia it was 6.53% (active); in the assay on RPMI-8226 leukemia it was -33.1% (active); with OVCAR-8 ovarian, 7.47% (active); in the assay with OVCAR-5 ovarian, 9.19% (active); in the assay with OVCAR-4 ovarian it was 19.3%. The growth is 16.6% with SK-OV-3 ovarian; -3.21% (active) in the assay with IGROV1 ovarian; -45.9% (active) in the assay on OVCAR-3 ovarian; 32.5% with HS 578T breast; 20.1% in the assay with NCI/ADR-RES ovarian.
